The values below come from PubChem BioAssay (NCI).

The panel holds about 83,000 compounds, 20% with a hit somewhere; the sample as a whole holds those more often.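 A percent growth of 40 corresponds to 60% growth inhibition; 0 means no net growth; -100 means all cells died. Active threshold: below 10.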 Values without a mark were called inactive. Calls of active or inactive are those of the source.

Common to all, as to assay: NCI-60 one-dose screen, 48 h (100 = growth as untreated, 0 = no growth, -100 = all killed)
The test system of one assay is NCI-H23 lung. The conditions noted are these: 10 µM unless noted.
A further assay has as its system NCI-H226 lung. The conditions noted are these: 10 µM unless noted.
A further assay relates to NCI-H322M lung. The conditions noted are these: 10 µM unless noted.
Another assay relates to HOP-62 NSCLC. The conditions noted are these: 10 µM unless noted.
Another assay deals with NCI-H460 lung. The conditions noted are these: 10 µM unless noted.
The subject of another assay is HOP-92 NSCLC. The conditions noted are these: 10 µM unless noted.
In another assay the test system is NCI-H522 lung. The conditions noted are these: 10 µM unless noted.
The next assay relates to A549/ATCC NSCLC. The conditions noted are these: 10 µM unless noted.
In a further assay the test system is 786-0 renal. The conditions noted are these: 10 µM unless noted.
The next assay concerns COLO 205 colon. The conditions noted are these: 10 µM unless noted.
The test system of the next assay is DU-145 prostate. The conditions noted are these: 10 µM unless noted.
The next assay deals with K-562 leukemia. The conditions noted are these: 10 µM unless noted.
The subject of the next assay is MALME-3M melanoma. The conditions noted are these: 10 µM unless noted.
The subject of the next assay is MDA-MB-231 breast. The conditions noted are these: 10 µM unless noted.
The next assay deals with RXF 393 renal. The conditions noted are these: 10 µM unless noted.
A further assay deals with SF-268 CNS. The conditions noted are these: 10 µM unless noted.
For another assay, the system named is SF-295 CNS. The conditions noted are these: 10 µM unless noted.
The test system of the next assay is SF-539 CNS. The conditions noted are these: 10 µM unless noted.
A further assay concerns UACC-257 melanoma. The conditions noted are these: 10 µM.
The next assay relates to M14 melanoma. The conditions noted are these: 10 µM unless noted.

With `CCOC(=O)C1=C(C)Nc2nc3ccccc3n2C1c1ccccc1` (stereo not drawn), the growth in the assay with NCI-H23 lung is 97%; in the assay on NCI-H226 lung it was 104%; with NCI-H322M lung, 104%; in the assay on HOP-62 NSCLC, 100%; with NCI-H460 lung it was 74.7%; with HOP-92 NSCLC, 95.7%. Also, the growth with NCI-H522 lung was 93.3%; in the assay with A549/ATCC NSCLC it was 92.7%; in the assay on 786-0 renal it was 95.4%; in the assay with COLO 205 colon it was 104%; in the assay on DU-145 prostate it was 105%; with K-562 leukemia, 76.1%. Moreover, the growth in the assay on MALME-3M melanoma is 94.3%; in the assay with MDA-MB-231 breast it was 95.8%; in the assay with RXF 393 renal, 107%; in the assay with SF-268 CNS, 102%; in the assay with SF-295 CNS, 102%; in the assay with SF-539 CNS, 96.9%. Also, the growth with UACC-257 melanoma is 97.4%; in the assay with M14 melanoma, 102%.
With `CC(=O)NC(C)(C)C(=O)N1CCC[C@H]1C(=O)NC(C)(C)C(=O)N[C@@H](C)C(=O)NC(C)(C)C(=O)NC(C)(C)C(=O)N[C@@H](CCC(N)=O)C(=O)NC(C)(C)C(=O)N[C@H](C(=O)NC(C)(C)C(=O)NCC(=O)N[C@@H](CC(C)C)C(=O)NC(C)(C)C(=O)N1CCC[C@H]1C(=O)N[C@H](C(=O)NC(C)(C)C(=O)NC(C)(C)C(=O)N[C@@H](CCC(N)=O)C(=O)N[C@@H](CCC(N)=O)C(=O)N[C@H](CO)Cc1ccccc1)C(C)C)C(C)C`, the growth in the assay on NCI-H23 lung is 21.1% [4.25 µM]; with NCI-H226 lung it was 29.8% [4.25 µM]; in the assay on NCI-H322M lung, 71.1% [4.25 µM]; in the assay on HOP-62 NSCLC, 41% [4.25 µM]; with NCI-H460 lung it was 29.9% [4.25 µM]; in the assay on HOP-92 NSCLC it was -10.1% [4.25 µM] (active). Also, the growth with NCI-H522 lung was 10.6% [4.25 µM]; in the assay with A549/ATCC NSCLC, 26.7% [4.25 µM]; with 786-0 renal, 80.5% [4.25 µM]; with COLO 205 colon it was -25.1% [4.25 µM] (active); in the assay with DU-145 prostate, 43.5% [4.25 µM]; in the assay on K-562 leukemia, 22.2% [4.25 µM]. The growth in the assay with MALME-3M melanoma was -10.6% [4.25 µM] (active); in the assay with MDA-MB-231 breast it was 36.5% [4.25 µM]; with RXF 393 renal it was 18% [4.25 µM]; with SF-268 CNS, 32.9% [4.25 µM]; with SF-295 CNS, 22.2% [4.25 µM]; with SF-539 CNS, 24.5% [4.25 µM]. Moreover, the growth in the assay on M14 melanoma was 51.3% [4.25 µM].
Turning to `CC[C@@](C)(NC(=O)C(C)(C)NC(=O)[C@@H](NC(=O)[C@@H]1CCCN1C(=O)C(C)(C)NC(=O)[C@H](CC(C)C)NC(=O)CNC(=O)C(C)(C)NC(=O)[C@@H](NC(=O)C(C)(C)NC(=O)[C@H](CCC(N)=O)NC(=O)[C@H](C)NC(=O)C(C)(C)NC(=O)[C@H](C)NC(=O)C(C)(C)NC(=O)[C@H](C)NC(=O)C(C)(C)NC(C)=O)C(C)C)C(C)C)C(=O)N[C@@H](CCC(N)=O)C(=O)N[C@@H](CCC(N)=O)C(=O)N[C@H](CO)CC1CCCCC1`, the growth in the assay with NCI-H23 lung is 16.2% [5 µM]; in the assay with NCI-H226 lung, 47.8% [5 µM]; with NCI-H322M lung it was 48.8% [5 µM]; in the assay on HOP-62 NSCLC it was 47.2% [5 µM]; in the assay on NCI-H460 lung, 35.1% [5 µM]; in the assay on HOP-92 NSCLC it was -17.2% [5 µM] (active). In addition, the growth is 1.56% [5 µM] (active) in the assay on NCI-H522 lung; 47.8% [5 µM] in the assay with A549/ATCC NSCLC; -14.2% [5 µM] (active) in the assay on 786-0 renal; -7.42% [5 µM] (active) in the assay on COLO 205 colon; 35.1% [5 µM] in the assay with DU-145 prostate; 32.1% [5 µM] in the assay with K-562 leukemia. Moreover, the growth in the assay on MALME-3M melanoma was -18.4% [5 µM] (active); in the assay on MDA-MB-231 breast it was 32.7% [5 µM]; with RXF 393 renal, 23.7% [5 µM]; in the assay on SF-268 CNS, 32.6% [5 µM]; in the assay with SF-295 CNS it was 81.8% [5 µM]; with SF-539 CNS it was 18.8% [5 µM]. Besides, in the assay with M14 melanoma, the growth is 58.4% [5 µM].
As for `C#CCOc1ccc(C(Nc2cc(Cl)ccc2Cl)c2nnnn2C2CCCCC2)cc1` (stereo not drawn), the growth in the assay on NCI-H23 lung is 88.6%; in the assay on NCI-H226 lung, 85.3%; with NCI-H322M lung, 87.4%; in the assay with HOP-62 NSCLC it was 86.4%; in the assay with NCI-H460 lung it was 88.3%; with HOP-92 NSCLC, 72.7%. For the same compound, the growth in the assay with NCI-H522 lung is 69.9%; with A549/ATCC NSCLC, 80.5%; in the assay with 786-0 renal, 90%; with COLO 205 colon, 107%; in the assay on DU-145 prostate, 97.7%; with K-562 leukemia, 83.5%. Moreover, the growth in the assay with MALME-3M melanoma was 101%; in the assay on MDA-MB-231 breast, 73.7%; with RXF 393 renal it was 92.6%; in the assay on SF-268 CNS it was 83.4%; in the assay on SF-295 CNS it was 80.7%; in the assay with SF-539 CNS it was 95.3%. The growth in the assay with UACC-257 melanoma was 102%; in the assay with M14 melanoma it was 92.2%.
`O=C(COc1ccc(C2SCC(=O)N2c2ccccc2)cc1)c1ccccc1` (stereo not drawn): the growth in the assay on NCI-H23 lung is 94%; with NCI-H226 lung, 90%; in the assay with NCI-H322M lung, 103%; in the assay with HOP-62 NSCLC, 95.6%; with NCI-H460 lung, 102%; in the assay with HOP-92 NSCLC it was 86.8%. The growth in the assay with NCI-H522 lung is 80.6%; in the assay on A549/ATCC NSCLC, 93.8%; in the assay on 786-0 renal, 102%; with COLO 205 colon, 111%; with DU-145 prostate, 102%; in the assay with K-562 leukemia, 88.9%. The growth with MALME-3M melanoma was 100%; with MDA-MB-231 breast, 81.6%; with RXF 393 renal it was 91.2%; in the assay on SF-268 CNS, 93.4%; in the assay with SF-295 CNS it was 96.9%; in the assay on SF-539 CNS it was 101%. In addition, the growth with UACC-257 melanoma and in the assay on M14 melanoma was 102% in each case.
For the compound `N/C(=N\c1nc2ccc([N+](=O)[O-])cc2s1)C(Cl)(Cl)Cl`, the growth is 91.3% in the assay with NCI-H23 lung; 85.2% in the assay on NCI-H226 lung; 10.5% in the assay with NCI-H322M lung; 41.9% in the assay with HOP-62 NSCLC; 14.3% with NCI-H460 lung; 36.2% in the assay with HOP-92 NSCLC. Also, the growth in the assay on NCI-H522 lung is 85.3%; in the assay with A549/ATCC NSCLC, 26.5%; in the assay on 786-0 renal, 80.5%; in the assay with COLO 205 colon, 32%; in the assay with DU-145 prostate it was 1.66% (active); in the assay on K-562 leukemia, 81.2%. Further, the growth was 77.4% in the assay with MALME-3M melanoma; 63.1% in the assay with MDA-MB-231 breast; 44.3% in the assay with RXF 393 renal; 71.3% in the assay with SF-268 CNS; 19.6% in the assay on SF-295 CNS; 63.5% in the assay with SF-539 CNS. The growth in the assay with UACC-257 melanoma was 85.1%; in the assay on M14 melanoma, 85.5%.
For `Cc1cn(-c2cc(NC(=O)c3cncc(C#Cc4cnc5ccc(O[C@@H]6CCOC6)nn45)c3)cc(C(F)(F)F)c2)cn1`, the growth in the assay with NCI-H23 lung was -46.6% (active); in the assay with NCI-H226 lung, -16% (active); in the assay with NCI-H322M lung, -12.7% (active); in the assay with HOP-62 NSCLC it was -12% (active); in the assay on NCI-H460 lung it was -76.9% (active); in the assay with HOP-92 NSCLC, -44.6% (active). Also, the growth with NCI-H522 lung is -69.3% (active); in the assay with A549/ATCC NSCLC, -75.3% (active); with 786-0 renal, -88.2% (active); in the assay with COLO 205 colon, -84.9% (active); in the assay on DU-145 prostate, -86.5% (active); in the assay on K-562 leukemia, -17.6% (active). The growth was -83% (active) in the assay with MALME-3M melanoma; -35.5% (active) in the assay with MDA-MB-231 breast; -91.5% (active) in the assay with RXF 393 renal; -42.1% (active) in the assay with SF-268 CNS; -21.7% (active) in the assay with SF-295 CNS; -90.5% (active) with SF-539 CNS. The growth is -19% (active) in the assay on UACC-257 melanoma and -96.2% (active) in the assay on M14 melanoma.
